# The list is not random: actives were taken first. Their share in the collection is about 22%.
# CYP2C19 activ – increases human CYP2C19 enzyme activity. 96,000 tested, under 10 active. activation factor at 5 µM. recombinant CYP2C19, luciferin-H EGE luminescence; stronger effect = higher value; 0 = fully inhibited enzyme, 1 = untreated enzyme. AID 1025. P33261;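 active = activation factor of at least 2 at 5 µM in the primary screen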
# Target sequence (P33261 whole entry, looked up): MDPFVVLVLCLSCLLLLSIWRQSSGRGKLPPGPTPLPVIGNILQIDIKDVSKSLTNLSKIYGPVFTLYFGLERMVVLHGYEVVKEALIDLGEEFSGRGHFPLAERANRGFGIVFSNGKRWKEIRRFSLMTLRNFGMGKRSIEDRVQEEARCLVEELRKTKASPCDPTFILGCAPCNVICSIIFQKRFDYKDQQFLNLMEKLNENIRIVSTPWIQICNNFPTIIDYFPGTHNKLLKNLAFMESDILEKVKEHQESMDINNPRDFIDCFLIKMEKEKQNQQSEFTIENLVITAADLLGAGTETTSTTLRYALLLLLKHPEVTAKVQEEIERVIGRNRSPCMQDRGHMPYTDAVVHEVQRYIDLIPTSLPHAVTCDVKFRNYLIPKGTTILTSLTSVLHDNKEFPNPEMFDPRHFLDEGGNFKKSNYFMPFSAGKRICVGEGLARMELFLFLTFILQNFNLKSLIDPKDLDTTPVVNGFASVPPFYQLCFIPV
# F-actin modifier – modifiers of cytoskeleton assembly; AID 836; 91,000 compounds, 0.18% hits; inhibition, % at 2 µM; HUVEC TNFa F-actin phalloidin imaging, high content;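 active = inhibition above the batch mean plus 3 SD and confirmed as a hit by visual image inspection, cut at about 30% in these data, passing the limit was not always enough; inconclusive = above the inhibition threshold but rejected on visual inspection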
# CYP2C19 inh – human CYP2C19 inhibition; CYP2C19 Supersomes, luciferin-H EGE luminescence, 30 min; inhibition, % at 5 µM; 96,000 compounds, 21% hits; AID 778;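 active = CYP2C19 inhibition above a set limit at 5 µM in the primary screen, cut at about 50% in these data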
# CYP2C9 activ – activators of human CYP2C9. recombinant CYP2C9, luciferin-H conversion, luminescence; stronger effect = higher value; factor 1 = untreated enzyme, 0 = blocked. P11712. 96,000 compounds, 1.4% hits. activation factor at 5 µM;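 active = activation factor of 2 or more for CYP2C9 at a 5 µM dose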
# CYP2C9 inh – blocks human cytochrome P450 2C9. P11712. CYP2C9 Supersomes, luciferin-H conversion, luminescence. inhibition, % at 5 µM. 96,000 compounds, 20% hits. AID 777;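 active = blocking of liver enzyme CYP2C9 beyond about 50% at 5 µM, limit read from the data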
# E-sel TNF inh – blocks E-selectin expression induced by TNF alpha; HUVEC TNFa-induced E-selectin immunofluorescence, high content; inhibition, % at 2 µM; 120,000 compounds, 0.71% hits;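 active = inhibition above the batch mean plus 3 SD, and confirmed as a hit on visual image review, cut at about 43% in these data; inconclusive = passes the inhibition cutoff but fails visual image review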
# A number is an active result; 0 = inactive; ? = inconclusive; - = no result given.
SMILES,CYP2C19 activ,F-actin modifier,CYP2C19 inh,CYP2C9 activ,CYP2C9 inh,E-sel TNF inh
O=C(CC1(O)C(=O)Nc2ccc(Br)cc21)c1ccc2c(c1)OCO2 (stereo not drawn),0,0,76,0,75,0
c1ccc(N2CCN(Cc3ccnc4ccccc34)CC2)cc1,0,0,64,0,0,0
Cc1cc(C)n(-c2ccc(C(=O)OCC(=O)Nc3ccc(Cl)c(S(=O)(=O)N(C)C)c3)cc2)n1,0,0,83.3,0,0,0
CCOC(=O)C1=C(C)OC(N)=C(C#N)C1c1c(C)nn(-c2ccccc2)c1Cl (stereo not drawn),0,-,83.3,0,74.3,0
COC(=O)c1[nH]c2cc(OC)ccc2c1NC(=O)CN1CCC(C(N)=O)CC1,0,-,0,0,0,0
Cn1c(CCCCCN)nc2ccccc21,0,0,0,0,63,0
Fc1ccc(OCc2nc3ccccc3s2)cc1,-,-,-,-,-,0
CC(C)CNC(=S)NNC(=O)c1csc2c1CCC(C)C2 (stereo not drawn),0,0,52,0,0,0
CCN(CC)CCCNc1nnc(C)c(=O)[nH]1,0,-,0,0,0,0
COC(=O)c1ccc(/C=C/C(=O)c2ccc(OC)cc2)cc1,0,0,53,0,91,0
COc1ccc(-c2nc(NC(=O)CSc3nnc(C)s3)ns2)cc1,0,0,0,0,0,0
C=CCN(C(=O)CSc1nc2[nH]ncc2c(=O)n1-c1ccccc1OC)c1ccccc1,-,-,-,-,-,0
O=C(COC(=O)c1cccc(S(=O)(=O)N2CCOCC2)c1)Nc1ccc2c(c1)OCO2,0,0,70.3,0,60.7,0
CCC(C)NC(=O)c1ccc(C(=O)c2ccccc2)cc1 (stereo not drawn),-,-,-,-,-,0
CO/N=C/NC(=O)NOCc1ncc(C(F)(F)F)cc1Cl,0,0,0,0,0,0
CCOc1ccc(NC(=O)c2nn(C)cc2Br)cc1,0,0,0,2.1,0,0
COc1cc(C(=S)N2CCC(C(N)=O)CC2)ccc1O,0,0,0,0,0,0
CCOC(=O)N1CCN(c2c(NCCCOC(C)C)c(=O)c2=O)CC1,0,-,0,0,0,0
COc1ccccc1/C=C/C(=O)NCC(=O)N/N=C/c1cc(Br)ccc1OC,0,0,0,0,53,0
COCCCNC(=O)Cn1ncc2ccsc2c1=O,0,0,0,0,0,0
CCOC(=O)N1CCN(CC(O)COCc2ccc(Cl)cc2)CC1 (stereo not drawn),0,0,0,0,0,0
CN(C)S(=O)(=O)c1ccc(C(=O)Nc2ccccc2C(=O)O)cc1,-,0,-,-,-,0
COc1cc(CC(=O)Nc2ncc(C)s2)cc(OC)c1OC,0,0,73,0,54,0
COc1ccc(S(=O)(=O)Nc2nccs2)cc1OC,-,-,-,-,-,0
CNC(=O)CN(C#N)c1nc(N(C)C)nc(N(C)C)n1,-,0,-,-,-,0
SMILES,CYP2C19 activ,F-actin modifier,CYP2C19 inh,CYP2C9 activ,CYP2C9 inh,E-sel TNF inh
COC(=O)C1=C(C)N(C)C(C)=C(C(=O)OC)C1c1ccccn1,0,0,0,0,82,0
COc1ccc(C(=O)NC2CCCCCC2)cc1S(=O)(=O)N1CCCC1,-,-,-,-,-,0
CSc1nc2ccc(NS(=O)(=O)c3ccccc3F)cc2s1,-,-,-,-,-,0
CCN(CC)c1ccc(C2C(C(=O)OCCOC)=C(C)NC3=C2C(=O)CC(C)(C)C3)cc1 (stereo not drawn),0,0,0,0,0,61
COc1ccc2nc(NCc3ccccc3)[nH]c2c1,0,0,78.2,0,0,-
CCCOc1ccc2oc(=O)c3c(c2c1)CCCN3C(=O)CN1CCN(c2ncccn2)CC1,0,0,63,0,65,0
CCCC(=O)Nc1cccn(Cc2ccccc2Br)c1=O,0,-,92,0,0,0
O=C1CCCN1CCCNc1ncnc2c1cnn2-c1ccc(Cl)cc1,0,-,0,0,0,0
N#Cc1c(-c2ccccc2)ccnc1Oc1ccccc1,0,0,53,0,0,0
O=C1C(=C2SCCCS2)CC/C1=C\c1ccc(F)cc1,0,0,51,0,0,0
Cc1ccc2oc(-c3ccc(NC(=O)c4cccnc4)cc3)nc2c1,0,0,0,0,63,-
CCOC(=O)C1=C(SCC(=O)Nc2ccccc2)NC(=O)C(C#N)C12CCCCC2 (stereo not drawn),0,0,93,0,85,0
CCCCC(=O)Nc1cccc(NC(=O)c2ccc3c(c2)OCO3)c1,0,0,0,0,0,0
O=C(O)c1ccc(/C=N/NC(=O)C2CC2(c2ccccc2)c2ccccc2)cc1 (stereo not drawn),-,-,-,-,-,0
N#Cc1cc2c(nc1SCc1nc3ccccc3[nH]1)CCC2,0,0,0,0,0,-

# From PubChem BioAssay
